Target: TDRD10
Assay: pooled miR-30 sensor sort-seq; sequence = guide strand
Conditions: shRNA
Further: reference of the scale not given here.

TTCTCCATTATCCAGAATCTGT was tested. Which sensor-assay potency score (higher = more potent) did it give?
The sensor-assay potency score (higher = more potent) was -1.03.

Which sensor-assay potency score (higher = more potent) does the source give for TTTGTGGACATCAAGAGGGTTG here?
Its sensor-assay potency score (higher = more potent) is -0.333.

With AAGTCGTCGCTGTCTAGGCTGC as the sequence, how does the sensor-assay potency score (higher = more potent) read?
Its sensor-assay potency score (higher = more potent) is -0.771.

Which sensor-assay potency score (higher = more potent) does the source give for TCCAACACTCCATTCTTCCCAA here?
Its sensor-assay potency score (higher = more potent) is -0.74.

With TTTTGTGGACATCAAGAGGGTT as the sequence, how does the sensor-assay potency score (higher = more potent) read?
Its sensor-assay potency score (higher = more potent) is -0.194.

Which sensor-assay potency score (higher = more potent) does the source give for TTCACGAACAGTTTTCGCTTGT here?
Its sensor-assay potency score (higher = more potent) is 0.41.

With TTTGCTTGTATTCACGAACAGT as the sequence, how does the sensor-assay potency score (higher = more potent) read?
The sensor-assay potency score (higher = more potent) was -0.914.

How did the sensor-assay potency score (higher = more potent) turn out when AAGATTGCCAACATACACCTCT was run?
The sensor-assay potency score (higher = more potent) was 0.896.

For TTCCTCCTTAGAAATATCCAGT, which sensor-assay potency score (higher = more potent) is on record?
Its sensor-assay potency score (higher = more potent) is -0.848.

For ATGAACATGACCACAGCCCAGG, which sensor-assay potency score (higher = more potent) is on record?
The sensor-assay potency score (higher = more potent) was -1.56.

Which sensor-assay potency score (higher = more potent) does the source give for TAGAAGGTACAGAATTTCCTCC here?
The sensor-assay potency score (higher = more potent) was 0.0428.

For TTTAGGATGTGCAACGCCGAGT, which sensor-assay potency score (higher = more potent) is on record?
Its sensor-assay potency score (higher = more potent) is -0.733.

Target: TDRD7
Assay: as above
Conditions: shRNA

With TTAGTTACTTTGACATTTGTGT as the sequence, how does the sensor-assay potency score (higher = more potent) read?
Its sensor-assay potency score (higher = more potent) is 0.2.

For ATAGTCAACATAGCATACCTTT, which sensor-assay potency score (higher = more potent) is on record?
The sensor-assay potency score (higher = more potent) was -1.08.

With TAGATTGTGGAAGATCTGCTAA as the sequence, how does the sensor-assay potency score (higher = more potent) read?
The sensor-assay potency score (higher = more potent) was -0.00415.

Which sensor-assay potency score (higher = more potent) does the source give for TTCAATGACTGTCTGCACCAGT here?
The sensor-assay potency score (higher = more potent) was 0.309.

How did the sensor-assay potency score (higher = more potent) turn out when TTAACCACAGCACTGCATCTGG was run?
The sensor-assay potency score (higher = more potent) was -0.0871.

Which sensor-assay potency score (higher = more potent) does the source give for TAGTGTAGGGAAACCTAGCTGT here?
Its sensor-assay potency score (higher = more potent) is -0.0859.

For TATCGTACAGAACAACAAGTGG, which sensor-assay potency score (higher = more potent) is on record?
Its sensor-assay potency score (higher = more potent) is -0.96.

TTTCTTGTAGAAACCGAGGTGG was tested. Which sensor-assay potency score (higher = more potent) did it give?
The sensor-assay potency score (higher = more potent) was 0.248.

With TTTCCTTTGTCTCTTAACGGTG as the sequence, how does the sensor-assay potency score (higher = more potent) read?
Its sensor-assay potency score (higher = more potent) is -1.32.

For TGACTTGTCACATATAGCCTTC, which sensor-assay potency score (higher = more potent) is on record?
The sensor-assay potency score (higher = more potent) was -0.332.

For TAGAAGGTCACTGAGCTTGTTC, which sensor-assay potency score (higher = more potent) is on record?
Its sensor-assay potency score (higher = more potent) is -0.0033.

How did the sensor-assay potency score (higher = more potent) turn out when TAAATTATCACTCATTTCCTTA was run?
The sensor-assay potency score (higher = more potent) was -0.487.

Target: TDRKH
Assay: as above
Conditions: shRNA

For TATAAGTAGATCTTTGGCCAAG, which sensor-assay potency score (higher = more potent) is on record?
Its sensor-assay potency score (higher = more potent) is -1.04.

TTTAATATTGGCTCCTTGCCGG was tested. Which sensor-assay potency score (higher = more potent) did it give?
The sensor-assay potency score (higher = more potent) was -0.28.

How did the sensor-assay potency score (higher = more potent) turn out when ATGTCCTTCAACATGTCTGGGA was run?
The sensor-assay potency score (higher = more potent) was -0.897.

With TTATAAGTCTTGATAGTAGTAA as the sequence, how does the sensor-assay potency score (higher = more potent) read?
Its sensor-assay potency score (higher = more potent) is -0.315.

Which sensor-assay potency score (higher = more potent) does the source give for TTAATATTGGCTCCTTGCCGGC here?
The sensor-assay potency score (higher = more potent) was -1.54.

With TCTGTGTCCACATCAATCCGAG as the sequence, how does the sensor-assay potency score (higher = more potent) read?
The sensor-assay potency score (higher = more potent) was -0.281.

For TTTTCTTCTATGTCTTCAGGAA, which sensor-assay potency score (higher = more potent) is on record?
Its sensor-assay potency score (higher = more potent) is 0.0327.

With ATCTTCTGAAACTTTCTCCAGT as the sequence, how does the sensor-assay potency score (higher = more potent) read?
Its sensor-assay potency score (higher = more potent) is -0.507.

TTGATAGTAGTAATGTCCCTTC was tested. Which sensor-assay potency score (higher = more potent) did it give?
The sensor-assay potency score (higher = more potent) was -0.374.

With TTGGTCTCAGTGAGCAACGTGC as the sequence, how does the sensor-assay potency score (higher = more potent) read?
Its sensor-assay potency score (higher = more potent) is -0.522.

Which sensor-assay potency score (higher = more potent) does the source give for TTGTGTACTAATTCTAGCCCAA here?
Its sensor-assay potency score (higher = more potent) is 0.0219.

For TTGTAGGTAAAGGTGCTGCTAC, which sensor-assay potency score (higher = more potent) is on record?
The sensor-assay potency score (higher = more potent) was -0.223.

From the OligoGym collection
